Results as given in the supplement of paper PMC10981050.
Where “and” joins values, the source holds several entries; their conditions need not be identical. Equal values may be shown once. Where a name gives a salt, the structure may show the parent alone.

What was measured:
Experiment in all cases: cell viability relative to vehicle control; higher = less cytotoxic
Conditions in all cases: 10 µM
K562 = test system: K562
How it was run: (§1)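 CRISPR-edited mutant clones and isogenic wild-type clones from four leukaemia lines were screened against Selleck bioactive, kinase and epigenetic probe libraries, with identity-inconsistent compounds excluded. Each compound was acoustically dispensed at a single 10 µM dose into 384-well plates holding 2000 cells in 50 µL medium per well. After 48 h the supernatant was removed and CellTiter-Glo luminescence was read. Viability was expressed as percent of the on-plate vehicle control and analysed in Genedata Screener.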

MARIMO = test system: MARIMO
How it was run: as §1

MOLM14 = test system: MOLM14
How it was run: as §1

OCI-AML2 = test system: OCI-AML2
How it was run: as §1

| Compound | cell viability (K562; SRSF2 genotype: SRSF2 P95H/wt) | cell viability (K562; SRSF2 genotype: SRSF2 wt/wt) | cell viability (MARIMO; SRSF2 genotype: SRSF2 P95H/wt) | cell viability (MARIMO; SRSF2 genotype: SRSF2 wt/wt) | cell viability (MOLM14; SRSF2 genotype: SRSF2 P95H/wt) | cell viability (MOLM14; SRSF2 genotype: SRSF2 wt/wt) | cell viability (OCI-AML2; SRSF2 genotype: P95H/wt) | cell viability (OCI-AML2; SRSF2 genotype: wt/wt) |
| --- | --- | --- | --- | --- | --- | --- | --- | --- |
| Cc1cc2c(C(=O)NCC(C)c3ccccc3)c(O)c(O)cc2c(O)c1-c1c(C)cc2c(C(=O)NCC(C)c3ccccc3)c(O)c(O)cc2c1O (stereo unspecified) [Sabutoclax] | 1.68% and 1.16% | 2.42% | 12.7% | 13.8% | 22.8% | 13.7% | 22.6% | 36% |
| CC(C)C[C@@H](C=O)NC(=O)[C@H](CC(C)C)NC(=O)[C@H](CC(C)C)NC(=O)OCc1ccccc1 | 1.82% and 1.99% | 1.37% | 0.54% | 1.13% | 0.49% | 0.53% | 0.36% | 0.41% |
| CN(C[C@@H]1COCCO1)S(=O)(=O)Nc1ccc2ccc3ncc(-c4cnn(C)c4)cc3c(=O)c2c1 | 77.6% and 96.8% | 82.6% | 74.1% | 72.6% | 20.4% | 16.7% | 41.6% | 47.3% |
| Nc1ncnc2n[nH]c(Nc3ccc(F)cc3)c12 | 86.7% and 96.4% | 82.6% | 70% | 67.5% | 69.2% | 71.8% | 65.5% | 63.8% |
| O=C(O)[C@]1(Cc2cccc(Nc3nccs3)n2)CC[C@@H](Oc2cccc(Cl)c2F)CC1 | 17.3% and 19.3% | 18.6% | 66.6% | 68.2% | 27.7% | 20.6% | 17.8% | 24.8% |
| CCN1CCN(Cc2ccc(C(=O)Nc3ccc(C)c(Oc4ccc5c(c4)CC(=O)N5)c3)cc2C(F)(F)F)CC1 | 4.41% and 19.5% | 9.71% | 70.5% | 82.1% | 46.6% | 45% | 45% | 44.8% |
| COc1ccc(-n2c(SCCCN3C(=O)c4cccc5cccc(c45)C3=O)nnc2-c2ccncc2)cc1 | 100% and 88.5% | 88.4% | 101% | 103% | 102% | 101% | 95.5% | 100% |
| Cc1ccc2nc(NC(=O)CSc3nc4c(c(=O)n3-c3ccccc3)SCC4)sc2c1 | 91.8% and 99.4% | 89.8% | 94% | 98.9% | 98.9% | 93.3% | 94.2% | 104% |
| C=C(Cc1ccccc1Cl)C(=O)OCC | 95.9% and 107% | 91.8% | 107% | 100% | 96.2% | 98.2% | 106% | 101% |
| CCCCc1oc2ccc(NS(C)(=O)=O)cc2c1C(=O)c1ccc(OCCCN(CCCC)CCCC)cc1 [Dronedarone HCl (Multaq)] | 0.8% and 0.71% | 0.61% | 0.56% | 0.71% | 0.53% | 0.6% | 0.5% | 0.55% |
| Nc1ccc(S(=O)(=O)Nc2cncc(Cl)n2)cc1 [Sulfalozine sodium] | 101% and 97.3% | 104% | 103% | 111% | 92.7% | 102% | 107% | 88.8% |
| COc1c(O[C@@H]2O[C@H](CO)[C@@H](O)[C@H](O)[C@H]2O)cc2occ(-c3ccc(O)cc3)c(=O)c2c1O [Tectoridin] | 93% and 87.4% | 84.8% | 94.4% | 95.3% | 91.8% | 96.1% | 91% | 97.8% |
| Cc1cc(NC(=O)Nc2ccc(N(C)C)cc2)c2cc(F)cc(F)c2n1 | 89.9% and 95.8% | 93.1% | 98.3% | 109% | 102% | 105% | 83.8% | 94.9% |
| CC(C)(C)C[C@@H]1N[C@@H](C(=O)N[C@H]2CC[C@H](O)CC2)[C@H](c2cccc(Cl)c2F)[C@]12C(=O)Nc1cc(Cl)ccc12 | 76.2% and 81.8% | 74.8% | 84.9% | 83.6% | 0.31% | 0.33% | 0.34% | 8.97% |
| O=C1CCc2ccccc2O1 [Dihydrocoumarin] | 95.7% and 98.2% | 94.4% | 94.5% | 105% | 105% | 102% | 93.6% | 100% |
| O=C(O)Cc1cccc2ccccc12 [1-Naphthaleneacetic acid] | 98% and 100% | 98.1% | 95.7% | 98.3% | 106% | 97.5% | 104% | 97.4% |
| O=C(c1ccc(C(=O)N2CCC(N3CCCC3)CC2)c(Nc2ccccc2)c1)N1CCC(N2CCCC2)CC1 | 94.7% and 87.5% | 84.1% | 81.1% | 92.7% | 89% | 89.4% | 93.8% | 89.4% |
| CC(NCCc1ccc(O)cc1)C(O)c1ccc(O)cc1 (stereo unspecified) [Ritodrine hydrochloride (Yutopar)] | 106% and 102% | 96.3% | 100% | 106% | 98.6% | 99.8% | 104% | 107% |
| CC(C)=CC[C@@H](O)C1=CC(=O)c2c(O)ccc(O)c2C1=O [Shikonin] | 1.68% and 0.52% | 0.87% | 0.3% | 0.35% | 0.44% | 0.28% | 0.19% | 0.25% |
| COc1ccccc1-c1cc(Nc2cccc(CS(N)(=O)=O)c2)ncn1 | 90.2% and 89.9% | 91.5% | 29.4% | 45.6% | 26.5% | 5.12% | 18.1% | 30% |
| O=C(O)/C=C/c1ccc(Cn2ccnc2)cc1 [Ozagrel] | 102% and 100% | 94.6% | 101% | 106% | 102% | 100% | 98.1% | 99.6% |

| Compound | cell viability (K562; SRSF2 genotype: SRSF2 P95H/wt) | cell viability (K562; SRSF2 genotype: SRSF2 wt/wt) | cell viability (MARIMO; SRSF2 genotype: SRSF2 P95H/wt) | cell viability (MARIMO; SRSF2 genotype: SRSF2 wt/wt) | cell viability (MOLM14; SRSF2 genotype: SRSF2 P95H/wt) | cell viability (MOLM14; SRSF2 genotype: SRSF2 wt/wt) | cell viability (OCI-AML2; SRSF2 genotype: P95H/wt) | cell viability (OCI-AML2; SRSF2 genotype: wt/wt) |
| --- | --- | --- | --- | --- | --- | --- | --- | --- |
| CNC(=O)c1ccc(-c2cnc3ncc(Cc4ccc5ncccc5c4)n3n2)cc1F | 95% and 101% | 102% | 107% | 115% | 103% | 110% | 111% | 110% |
| OCCc1c[nH]c2ccccc12 [Tryptophol] | 102% and 92.7% | 94.7% | 100% | 110% | 97.8% | 99.4% | 90.5% | 111% |
| COC(=O)c1c2c(c3ccccc3c1O)OC(C)(C)C=C2 [Rubimaillin] | 86.1% and 90% | 79.6% | 20% | 39.7% | 2.68% | 3.56% | 28.1% | 41.4% |
| O=[N+]([O-])c1ccc(S(=O)(=O)N2CCN(c3ccnc4cc(Cl)ccc34)CC2)c([N+](=O)[O-])c1 | 69.2% and 80.5% | 71.8% | 27.1% | 30.7% | 2.07% | 22.7% | 0.47% | 0.54% |
| O=C(COc1ccc(C(=O)c2ccccc2)cc1)NC1CCN(Cc2ccccc2)CC1 [Adiporon] | 72.4% and 78.1% | 73.9% | 57.4% | 53.5% | 65.2% | 77.2% | 40.5% | 47.3% |
| COc1cc(-c2oc3cc(O)cc(O)c3c(=O)c2OC2OC(COC3OC(C)C(O)C(O)C3O)C(O)C(O)C2OC2OC(C)C(O)C(O)C2O)ccc1O (stereo unspecified) [Typhaneoside] | 103% | 98.7% | 93.9% | 106% | 98.5% | 106% | 110% | 105% |
| C1=N/C2=N/c3ccc(OCCN4CCCC4)c(c3)COC/C=C/COCc3cccc(c3)C(=C1)N2 [Pacritinib (SB1518)] | 3.78% and 2.31% | 4.47% | 0.41% | 0.42% | 0.21% | 0.25% | 0.2% | 0.32% |
| CC(=O)C1=C(O)C=C2Oc3c(C(C)=O)c(O)c(C)c(O)c3C2(C)C1=O (single isomer, unassigned; (+)) [(+)-Usniacin (D-Usnic acid)] | 98.5% and 99.9% | 97.7% | 95.4% | 106% | 95% | 99% | 90.8% | 98.9% |
| C/C1=C2N=C(/C=C3N=C(/C(C)=C4\[N-]C(C(CC(N)=O)C4(C)CCC(=O)NCC(C)OP(=O)([O-])OC4C(CO)OC(n5cnc6cc(C)c(C)cc65)C4O)C4(C)N=C1C(CCC(N)=O)C4(C)CC(N)=O)C(CCC(N)=O)C\3(C)C)C(CCC(N)=O)C/2(C)CC(N)=O.[CH3-].[Co+3] (stereo unspecified) [Methylcobalamin] | 89.6% and 88.5% | 101% | 88.4% | 88.6% | 90.8% | 94.3% | 95.2% | 97% |
| CS(=O)(=O)Nc1ccc([N+](=O)[O-])cc1OC1CCCCC1 | 99.4% and 103% | 97% | 102% | 95.3% | 94.4% | 98.8% | 107% | 101% |
| Nc1nccc(Oc2ccc(NC(=O)c3c[nH]cc(-c4ccc(F)cc4)c3=O)cc2F)c1Cl | 76.3% and 90.6% | 80.8% | 96.2% | 110% | 19.9% | 14.8% | 41.8% | 43.6% |
| CCOc1nc2cccc(C(=O)O)c2n1Cc1ccc(-c2ccccc2-c2noc(=O)[nH]2)cc1 [Azilsartan (TAK-536)] | 106% and 104% | 97.9% | 93.5% | 103% | 99.2% | 103% | 101% | 101% |
| CC[C@H](C)n1cc(C)c2c(C(=O)NCc3c(C)cc(C)[nH]c3=O)cc(-c3ccc(N4CCNCC4)nc3)cc21 | 78.3% and 82.1% | 78.2% | 80.9% | 94.6% | 81.6% | 81.7% | 68% | 75.4% |
| OC(c1cc(-c2ccc(Cl)cc2)nc2ccccc12)C1CCCCN1 (stereo unspecified) [Vacquinol-1] | 0.22% and 0.74% | 0.11% | 0.1% | 0.17% | 0.03% | 0.14% | 0.05% | 0.39% |
| COc1cc2nccc(Oc3ccc(NC(=O)NC4CC4)c(Cl)c3)c2cc1C(N)=O [E7080 (Lenvatinib)] | 63.7% and 82.7% | 67.5% | 83.9% | 89.3% | 34.6% | 28.1% | 50.9% | 56.1% |
| O=C(Nc1cc(Cl)cc(Cl)c1O)c1c(O)c(Cl)cc(Cl)c1Cl [Oxyclozanide] | 96% and 91.7% | 97.8% | 97.2% | 108% | 99.1% | 103% | 102% | 99.9% |
| CCN1CCCC1CNC(=O)c1cc(S(=O)(=O)CC)c(N)cc1OC (stereo unspecified) [Amisulpride] | 104% and 101% | 105% | 102% | 107% | 109% | 108% | 109% | 110% |
| CC1=C(CC(=O)O)c2cc(F)ccc2/C1=C\c1ccc([S+](C)[O-])cc1 (stereo unspecified) [Sulindac (Clinoril)] | 109% and 99.8% | 96.8% | 88.6% | 112% | 92.5% | 100% | 94.2% | 102% |
| O=C(c1cncc(Br)c1)N1CCC(N2CCCC2)CC1 | 103% and 100% | 98.7% | 106% | 100% | 101% | 101% | 104% | 120% |
| NC(N)=N/N=C/c1c(Cl)cccc1Cl [Guanabenz (WY-8678) Acetate] | 81.4% and 86.5% | 84% | 83.3% | 83.3% | 84.1% | 86.5% | 89.6% | 88.1% |
| CC(C)N(CCCCOCC(=O)NS(C)(=O)=O)c1cnc(-c2ccccc2)c(-c2ccccc2)n1 [Selexipag] | 110% and 100% | 100% | 97% | 109% | 97.6% | 98.2% | 96.9% | 109% |
